Screens from PubChem.
Only some compounds are listed: those with a hit (about 18% of all), similar ones and a draw of the others.
DT40 TDP1 no CPT = qHTS for Inhibitors of human tyrosyl-DNA phosphodiesterase 1 (TDP1): qHTS in cells in absence of CPT. DT40 Tdp1-/- hTDP1 cells, no CPT, ATP luminescence, 48 h. Potency, µM (titrated, usually from 46.2 µM), usual class: inhibitors. AID 686978, 2013. actives 15% (n = 420,000); note: nearly all actives have a fitted effect of over 55% in size
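Chicken DT40 Tdp1-/- cells complemented with human TDP1, screened without camptothecin (DMSO vehicle only), 400 cells/well. Compounds pin-transferred, cells incubated at 37 °C for at least 48 hr. Growth read as ATP-dependent luminescence (CellTiter-Glo, 30 min at RT).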
DT40 TDP1 CPT = qHTS for Inhibitors of human tyrosyl-DNA phosphodiesterase 1 (TDP1): qHTS in cells in presence of CPT; chicken DT40 Tdp1-/-;hTDP1 cells + 20 nM CPT, ATP luminescence, 48 h; Potency, µM (titrated, usually from 46.2 µM), actives largely listed as inhibitors; actives 12% (n = 420,000); AID 686979, 2013; note: nearly all actives have a fitted effect of over 55% in size
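Cell growth measured by CellTiter-Glo luminescence after a minimum 48 h, 37 C compound exposure with 20 nM CPT in Tdp1-knockout DT40 cells stably expressing hTDP1, seeded 400/well; qHTS titration format.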
Six1-Eya2 inh = qHTS Assay for Inhibitors of the Six1/Eya2 Interaction; Homeobox protein SIX1 (Homo sapiens) + Protein phosphatase EYA2 (Homo sapiens), …; AlphaScreen GST-Six1/His-Eya2 binding, biochemical; active compounds read low; activity change, % (concentration not given with the values); actives 0.56% (n = 360,000); in the data active = activity change below about -65%; inconclusive = mostly about -30% to -63%
Target sequence (O00167 whole entry, looked up): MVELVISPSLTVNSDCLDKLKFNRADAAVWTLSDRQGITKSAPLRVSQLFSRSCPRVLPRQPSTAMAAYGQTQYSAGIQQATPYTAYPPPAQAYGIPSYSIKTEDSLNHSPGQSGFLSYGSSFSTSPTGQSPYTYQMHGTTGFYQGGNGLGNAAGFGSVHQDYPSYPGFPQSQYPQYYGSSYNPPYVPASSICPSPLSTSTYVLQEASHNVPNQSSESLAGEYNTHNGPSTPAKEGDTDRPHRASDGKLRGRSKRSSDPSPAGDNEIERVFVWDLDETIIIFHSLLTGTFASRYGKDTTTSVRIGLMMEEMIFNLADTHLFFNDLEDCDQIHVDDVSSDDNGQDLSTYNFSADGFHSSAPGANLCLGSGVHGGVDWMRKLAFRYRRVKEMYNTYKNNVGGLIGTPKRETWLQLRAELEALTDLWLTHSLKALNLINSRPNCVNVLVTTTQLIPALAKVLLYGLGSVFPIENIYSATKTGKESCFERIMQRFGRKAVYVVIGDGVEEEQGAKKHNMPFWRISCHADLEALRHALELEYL
Target sequence (Q15475 whole entry, looked up): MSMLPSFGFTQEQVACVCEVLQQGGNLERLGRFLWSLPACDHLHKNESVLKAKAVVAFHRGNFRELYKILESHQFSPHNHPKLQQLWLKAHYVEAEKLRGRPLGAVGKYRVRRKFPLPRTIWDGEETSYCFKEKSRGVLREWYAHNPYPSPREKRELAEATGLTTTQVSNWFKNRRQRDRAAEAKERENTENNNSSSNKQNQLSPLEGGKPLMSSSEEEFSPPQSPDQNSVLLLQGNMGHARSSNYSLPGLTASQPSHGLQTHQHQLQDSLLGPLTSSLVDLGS
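Homogeneous AlphaScreen proximity assay pairing GST-Six1 with His-tagged Eya2 (added as 5X mix: 250 nM and 500 nM) in 50 mM Tris pH 8.0, 300 mM NaCl, 1 mM TCEP. Glutathione donor and nickel acceptor beads; 1 h, 37 °C, dark.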
TDP1 block = qHTS Assay for Inhibitors of Tyrosyl-DNA Phosphodiesterase (TDP1). recombinant TDP1, AlphaScreen DNA substrate cleavage. Potency, µM (series often up to 130 µM), actives largely listed as inhibitors. actives 0.28% (n = 350,000); note: nearly all actives have a fitted effect of over 40% in size
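Steps: enzyme plus compound, 15 min RT; add biotin/phosphotyrosine-FITC oligonucleotide (15 nM final), react 5 min; add donor/acceptor beads (10 ug/ml final), 10 min; read AlphaScreen. Tdp1 at 1 nM final.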
CtBP-E1A blk = qHTS Assay for Inhibitors of the CtBP/E1A Interaction; actives 0.49% (n = 340,000); activity change, % (no concentration beside the values); AlphaScreen GST-E1A/His-CtBP binding, 1536-well; active compounds read low; CtBP / adenovirus E1A interaction (AlphaScreen); in the data active = activity change below about -65%; inconclusive = mostly about -30% to -63%
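Protein mix (5X: 125 nM each GST-E1A, His-CtBP) was incubated with pinned compound 2 h at 37 deg C in dark, in 50 mM Tris pH 8.0 buffer with 300 mM NaCl. Glutathione donor and nickel acceptor beads followed; AlphaScreen signal read after 1 h.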
IL-1B inflam inh = qHTS for Inhibitors of Inflammasome Signaling: IL-1-beta AlphaLISA Primary Screen; THP-1 LPS/ATP IL-1B secretion, AlphaLISA, 16 h; active compounds read low; activity change, % at 57.5 µM; actives 4.7% (n = 360,000); in the data active = activity change below about -50%; inconclusive = mostly about -30% to -49%
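THP-1 cells pretreated 1 hr with compounds (up to 57.5 uM final), then stimulated with LPS (250 ng/mL final) plus ATP (1.25 mM final); secreted IL-1B measured by AlphaLISA after 16 hr, decreased signal indicating inhibition.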
Numbers stand for hits; – = inactive; ? = inconclusive; · = no result given; [ ] = dose if it differs, or a comment. Unless noted, calls come from the whole dose curve; as a rule, active = well fitted curve in the direction sought with a large enough effect; inconclusive = small, poorly fitted or top-dose-only effect, or another doubt; inactive = no such curve, though single readings can be large; an effect the other way counts as inactive or inconclusive.

SMILES	DT40 TDP1 no CPT	DT40 TDP1 CPT	Six1-Eya2 inh	TDP1 block	CtBP-E1A blk	IL-1B inflam inh
COc1ccc(OC)c(C(O)c2ncc(-c3cccc4ccccc34)[nH]2)c1 (configuration not stated)	26µM	18µM	–	·	–	–
Cc1cc(S(=O)(=O)Nc2cccc(C(=O)O)c2)c(C)c(S(=O)(=O)c2ccccc2)c1	–	–	·	–[12.3 µM]	·	·
CC1CC(C)(C)NC(=S)N1CCCC(=O)Nc1ccc(F)cc1 (configuration not stated)	18µM	–	–	–	–	–
O=C(Nc1cccnc1)c1cc(-c2ccc(Br)cc2)on1	–	–	–	–	–	–
N#Cc1ccc(C(=O)N(Cc2ccco2)Cc2cccs2)cc1	?	?	·	–	·	·
CCOC(=O)c1cccc(NC(=O)C(C)N2C(=O)c3ccccc3C2=O)c1 (configuration not stated)	–	–	–	–	–	–
CC(=O)C1=NN(c2ccccc2)C(c2cccs2)N1c1ccc(N(C)C)cc1 (configuration not stated)	3.98µM	2.24µM	?	–	?	-71.5
Clc1cccc(Cl)c1C1Nc2cccc3cccc(c23)N1	?	?	–	–	–	–
CCCCNC(=O)Nc1ccccc1C(=O)Nc1ccc(OC)cc1	?	–	–	–	–	–
COC(=O)c1cc(C#N)c(NCc2ccccc2)nc1C	16.4µM	?	–	–	–	–
O=c1[nH]c(C2CCN(S(=O)(=O)c3ccccc3)CC2)nc2c1nnn2Cc1ccccc1	?	21µM	–	·	–	–
COc1cccc(C2c3c(ncn(-c4ccc(F)cc4)c3=N)Oc3ccc4ccccc4c32)c1 (configuration not stated)	·	·	·	–	·	·
COc1ccc(CNc2ncncc2-c2cccnc2)c(OC)c1	–	–	·	·	·	·
COc1ccc(N(C(C)C(=O)N2CCC(Cc3ccccc3)CC2)S(C)(=O)=O)cc1 (configuration not stated)	8.2µM	6.51µM	–	–	–	–
CSCCC(NS(=O)(=O)c1ccc(Cl)cc1)C(=O)OCC(=O)NC12CC3CC(CC(C3)C1)C2 (configuration not stated)	?	13µM	–	–	–	–
COc1ccccc1CNC(=O)c1cc(-c2ccccc2)nn1CC1CC(c2cccc([N+](=O)[O-])c2)=NO1 (configuration not stated)	14.6µM	10.3µM	–	·	–	–
CCOCCCNC(=O)c1ccc2c(c1)N(Cc1ccccc1)C(=O)CS2=O (configuration not stated)	–	–	–	–	–	–
O=c1c2ccccc2nc(/C=C/c2ccc(Cl)cc2)n1CCO	?	20.6µM	–	–	–	-73.5
CCN(Cc1ccccc1)c1ccc(/C=C(\C#N)c2ccccn2)cc1	?	–	–	–	–	–
Cc1ccc(C)c(CNC(=O)C2CCN(c3nc4ccccc4nc3C(F)(F)F)CC2)c1	?	?	·	–	·	·
COc1ccc(CCNc2ncnc3c2nnn3C)cc1	21µM	16µM	·	–	·	·
CCCSc1ncc(Cl)c(C(=O)N(Cc2ccc(Cl)cc2)Cc2ccco2)n1	?	?	·	–	·	·
Cc1csc(=O)n1CC(=O)OCc1cccc2ccccc12	–	–	–	–	–	?
CCSc1ccc([C@@H]2[C@@H]3C(=O)N(CC)C(=O)[C@@H]3[C@]3(C(=O)OC)CCCCN23)cc1OC	?	–	–	–	–	–
CCN(c1ccccc1)S(=O)(=O)c1ccc(Cl)c(NC(=O)CN2CCCCCC2)c1	18.4µM	20.6µM	–	·	–	–
SMILES	DT40 TDP1 no CPT	DT40 TDP1 CPT	Six1-Eya2 inh	TDP1 block	CtBP-E1A blk	IL-1B inflam inh
CCC1Oc2ccc(C)cc2N(CC(=O)N(Cc2ccc(C)o2)C2CC(C)(C)NC(C)(C)C2)C1=O (configuration not stated)	?	18.4µM	–	–	–	·
COc1ccc(NC(=O)N2CCc3nc(-c4ccc(OC)cc4C)c4c(c3C2)CO[C@@H](c2ccccc2)C4)cc1	·	·	·	–[12.3 µM]	·	·
COc1ccc(C(=O)NCC(=O)N/N=C(C)\C=C\c2ccccc2)cc1OC	–	–	–	–	·	?
CC(=O)Nc1ncnc2c1c(-c1ccc(Cl)cc1)nn2C(C)(C)C	?	?	–	–	–	–
CCOc1ccc(NS(=O)(=O)c2ccc(-c3cnc(C4CC4)o3)cc2)cc1	9.2µM	?	–	–	·	–
COc1ccc(CNC(=O)CN(Cc2ccco2)C(=O)CNS(=O)(=O)c2ccccc2)cc1	–	?	–	·	–	-67
C=CC[C@H](CC(=O)N[C@H](CO)Cc1ccccc1)C(=O)N[C@H](COC(=O)[C@@H](CC=C)Cc1ccc(F)cc1)Cc1c[nH]c2ccccc12	–	–	–	·	–	–
CC(=O)c1ccc(N2C(=O)N(CC(=O)c3ccc(C)cc3)c3ccccc3S2(=O)=O)cc1	23µM	?	·	–	·	·
Cc1cc(C)nc(NC(=O)c2cccc(Cl)c2)n1	–	–	–	–	–	–
COc1ccc(-c2n[nH]c3c2C(c2ccc(O)cc2)N(c2ccc(Br)cc2)C3=O)cc1 (configuration not stated)	?	18.4µM	·	–	·	·
O=C(NC(c1cccnc1)C(F)(F)F)c1cc(COc2ccc3c(c2)CCCC3)on1 (configuration not stated)	2.6µM	4.1µM	–	–	–	?
O=C(Nc1ccc(N2CCN(C(=O)c3ccco3)CC2)c(Cl)c1)c1cccnc1	?	?	–	–	–	-67
COc1ccccc1CCCNC(=O)C1CCC(=O)N(CCc2ccc(Cl)cc2)C1 (configuration not stated)	23µM	18µM	–	–	–	-51
CCOc1ccc(N2C(=O)CC(NCC#N)C2=O)cc1 (configuration not stated)	?	?	–	·	–	–
CCc1ccc2nc(SCC(=O)Nc3ccccc3N3CCOCC3)c(C#N)cc2c1	4.1µM	4.6µM	–	·	–	–
COc1ccc(-c2oc3c(c2C#CC(C)(C)O)C(OC)CCC3)cc1 (configuration not stated)	16µM	?	–	·	–	-59
CCc1c(C)nc(N)nc1Cl	–	–	–	–	–	–
O=C(NCCCCCCNC(=O)c1cccs1)c1cccs1	?	–	–	–	–	–
CCc1ccc(C(=O)c2cn(CC(=O)Nc3ccc(OC)cc3OC)c3ccc(CC)cc3c2=O)cc1	–	–	·	–	·	·
